This is an account of results in ChEMBL document CHEMBL3988442, “University of Dundee, Small-Polar-MMV Screening Library” (2021).

About 13,000 (27%) of roughly 48,000 compounds showed an effect of 50% or more. This is one part of the list.

The experiment has as its system Wolbachia pipientis. As to the kind of experiment: Anti-Wolbachia Cell-Based Screen. In kind it is functional. Also on record: scale not given: in the data most compounds retested in dose-response had high values. As to conditions: 5 µM.
On to `COc1c(NC(=O)N(C)CCOc2ccccc2)c(C)nn1C`, for which the “Percent Effect” value is -49.81%. Under `CC(CS(C)(=O)=O)N(C(=O)Nc1cc(F)ccc1Cl)C1CC1` (stereo not drawn) stands 14.25%; under `COCC1CN(C(=O)Nc2ccc(Cl)cc2Cl)CCO1` (stereo not drawn), -1.722%.

Turning to `CS(=O)(=O)N1CCCC12CCCN(C(=O)c1ccno1)C2` (stereo not drawn), the “Percent Effect” value is reported as -3.748%. Under `COc1cccc(Nc2nc(C3CCNCC3)c3sc(C)c(C)n23)c1.Cl` stands 130.3%.

On to `CC(Cn1ccnc1)NC(=O)NCCNC(=O)C(C)C` (stereo not drawn), for which the “Percent Effect” value is reported as -18.32%. As to `OCCN(Cc1cccnc1)c1cnc2ccccc2n1`, the “Percent Effect” value is recorded as -10.33%. With `O=C(NCC1(O)CCOCC1)c1ccc(F)cc1`, the “Percent Effect” value worked out at 96.45%. Under `Cc1cc(N(C)Cc2ncc[nH]2)nc(-c2ccccc2)n1` stands 4.008%; under `CCOc1cc(C(=O)N2CCCC(c3noc(C)n3)C2)ccc1OC` (stereo not drawn), 123.2%; under `O=C(NCCNc1ncccn1)NCCSC(F)(F)F`, -9.16%.

Turning to `COc1cncc(N2CCN(Cc3ccco3)CC2)n1`, the “Percent Effect” value is given as -6.733%. Under `COc1ccc(CC(=O)N2C[C@@H]3COC[C@]3(CN(C)C)C2)cc1.O=C(O)C(F)(F)F` stands 1.592%. On to `CCC(CO)N(Cc1ccccn1)C(=O)c1ccc(CSC)o1` (stereo not drawn), for which the “Percent Effect” value is 18.24%. Under `Cc1cc(CSc2ccccn2)on1` stands -1.483%. As for `CN(CCC(F)(F)F)C(=O)C1CCCN1C(=O)OC(C)(C)C` (stereo not drawn), the “Percent Effect” value is given as 12.15%. As for `Cn1c(CN2CCCCC2)cc(=O)c(O)c1CN1CCCCC1`, the “Percent Effect” value is reported as 95.65%. Regarding `Cc1n[nH]c(C2CN(Cc3ncc(C(C)C)o3)CCO2)n1` (stereo not drawn), the “Percent Effect” value is given as 3.962%. On to `CC(=O)N1CC2(CCCCN2Cc2ccc(Cl)cc2)Cc2ccccc21` (stereo not drawn), for which the “Percent Effect” value is reported as 100.4%. Under `N#Cc1ccc(N2CCN(c3cnccn3)CC2)c(C(F)(F)F)c1` stands -6.859%; under `CCOc1ccc(N(C)Cc2nnc(C)o2)cc1`, 3.578%. For `COc1cc(F)ccc1N1CCN(Cc2nc(C)c(C)o2)CC1`, the “Percent Effect” value came to -8.318%. For `CSc1ccccc1C(=O)N(C)C1CCCN(CCc2ccccc2)C1` (stereo not drawn), the “Percent Effect” value was -4.554%.

For `Cc1cnc(N2CCCC(O)C2)nc1-c1ccnn1C` (stereo not drawn), the “Percent Effect” value is -3.995%. Under `CCc1ccc(C2COCCN2C(=O)Nc2ccc(C(N)=O)c(Cl)c2)o1` (stereo not drawn) stands -0.9462%; under `CC[C@H]1CN(S(=O)(=O)c2ccc(OC)cc2)CC[C@H]1CC(=O)O`, 6.997%; under `CCO[C@H]1CO[C@@]2(CCCN(C(=O)c3ccc(OC)c(F)c3)C2)C1`, -0.1252%. Under `O=c1[nH]nc2n1CCN(S(=O)(=O)c1ccccc1Cl)C2` stands -39.65%; under `CC(=O)Nc1nc(C(=O)NC(C)c2ccc(C#N)cc2)cs1` (stereo not drawn), 80.7%.

For `CC(C)N1CCCCC1CCn1cnc2cc(C(F)(F)F)ccc2c1=O` (stereo not drawn), the “Percent Effect” value is 86.9%.

With `COc1ccc2c(C)nc(N3C[C@@H](C)O[C@@H](C)C3)nc2c1`, the “Percent Effect” value is -4.468%. Under `CN(Cc1ccco1)C[C@H]1OC[C@@H]2CCN(Cc3ccncc3)C[C@@H]21.O=C(O)C(F)(F)F.O=C(O)C(F)(F)F.O=C(O)C(F)(F)F` stands -1.908%; under `Cc1cc(CNC(=O)NCCOc2ccc(F)c(F)c2)on1`, -11.19%; under `COC1CCN(C(=O)c2nn(-c3ccc(C(C)C)cc3)cc2O)CC1`, 2.392%. For `CCc1nc(-c2noc3ccc(C(=O)N(C)CCOC)cc23)co1`, the “Percent Effect” value came to 2.681%. Under `Cn1c(=O)n(C)c2nc(Cl)c(CC(=O)c3ccccc3)n2c1=O` stands 119.1%; under `CC(C)c1nc(CC(=O)Nc2nc(CN3CCCCCC3)cs2)cs1`, 13.84%. Turning to `CCC[C@@H]1CN(C(=O)c2ccccc2-c2ncc[nH]2)C[C@H]1N(C)C`, the “Percent Effect” value was 29.83%. `N#Cc1cccc(CN2CC[C@@H]3CN(c4ncccn4)CCO[C@@H]3C2)c1.O=C(O)C(F)(F)F`: the “Percent Effect” value is 115.7%. Under `c1cnc(N2CCN(Cn3nccc3-c3cccnc3)CC2)nc1` stands 3.122%. Under `CNC(=O)N(Cc1c(F)cccc1F)C1CCCC1` stands -10.49%. Under `Cc1ccc(-c2cnc3n2CCN(C)C32CCN(CC3CC3)CC2)cc1.O=C(O)C(F)(F)F.O=C(O)C(F)(F)F.O=C(O)C(F)(F)F` stands 0.5048%; under `Cc1occc1CNC(=O)Nc1ccc2nc(N3CCOCC3)oc2c1`, -9.739%. On to `O=C(CCNC(=O)c1ccccc1F)NCCNc1cccnc1`, for which the “Percent Effect” value is 5.027%. On to `N#Cc1ccnc(N2CCN(CC(O)c3ccc(F)c(F)c3)CC2)c1` (stereo not drawn), for which the “Percent Effect” value is recorded as -18.53%.

In the case of `COCC1CN(Cc2cccc(C#N)c2)Cc2nccn2C1` (stereo not drawn), the “Percent Effect” value stood at 107.2%. Under `O=C(NCCc1ccccc1)N1C[C@H]2C[C@H](C(=O)N3CCCC3)[C@@H](C1)O2` stands -4.163%; under `COC(=O)CNC(=O)N1CCC2(CC1)CC(c1ccccc1)CN(C)C2` (stereo not drawn), -8.809%. With `CN1CCc2[nH]nc(C(=O)N3CCC4(CCCO4)CC3)c2C1`, the “Percent Effect” value stood at 17.17%. Under `CC(C)N1CCC(Cc2cncc(-c3cc(F)ccc3C(=O)O)n2)CC1` stands 98.45%.

For the compound `CNc1ncc(CN(C)C(=O)[C@@]23CNC[C@@H]2CN(C(=O)C2CC2)C3)cn1`, the “Percent Effect” value is -3.257%.

In the case of `c1cc(CCNc2ncc(-c3cnccn3)c(C3CC3)n2)ccn1`, the “Percent Effect” value worked out at 137.3%. Under `CC(C)(C)c1cc(C(=O)N2CCC(c3cnccn3)CC2)[nH]n1` stands 96.1%.
